These results are taken from the OligoGym collection.
Note: reference of the scale not given here.

The first test deals with MARCH9. Put plainly: pooled miR-30 sensor sort-seq; sequence = guide strand. The following applies: shRNA.
TAATTTAGGACCTTCCACTGCT returned a sensor-assay potency score (higher = more potent) of 0.933. On the same count and under the same terms, then TGCAAGATTGTATAACCGCAGC, with -1.34; and TACTTGAAGTAGCAGAGCTCAC, with -1.11.

The target of a further test is MAST4. The test is described as above. The following applies: shRNA.
On to TAACTGATGCAACTTCTCCTGG, for which the sensor-assay potency score (higher = more potent) is -0.165. On to TTTGTCCACAGAGTCTTCCTTC, for which the sensor-assay potency score (higher = more potent) was found to be 0.0254. On the same count and under the same terms, under TTGCTTTTCACCAACAGCGGAC stands -0.756; under TTTGCTTTTCACCAACAGCGGA, -0.849; under TTCACATCGGAGAAGCTCCTTG, -0.392.

In the case of TTGGCCTTCAGCTTGTCGCGGT, the sensor-assay potency score (higher = more potent) came out at 0.119. Same read-out and setting: then TTGCTAATCAATTTAATCGTTT, with -0.519; and TTCTGTGCTTTCTAATCGCTGC, with 0.164; and TTTCTTTCGGAGGTAATCGATG, with -1.18. TTGCCTATTAAGCTTTTCCGGT displayed a sensor-assay potency score (higher = more potent) of -0.995. On the same count and under the same terms, then TATACTTCAGTGATTTTCCAGG, with -0.751. Still for that read-out and setting: under TAGGTAGTAAAATTCTTCCGGA stands 0.168.

Another test has as its target MATR3. The test is described as above. Conditions: shRNA.
Consider TATTCTTTGCAACTTCTTCATT, for which the sensor-assay potency score (higher = more potent) is -0.992. TAAGCTTTTTCTTTGCTGCTGC: the sensor-assay potency score (higher = more potent) came out at 0.692. On the same count and under the same terms, under TTGAACTCTCAGTCTTCTGGGA stands 0.368. TTGCTTTTGATCAAACTTCTGA: the sensor-assay potency score (higher = more potent) is -0.275. On the same count and under the same terms, then TTTCTCAGACAGGTCAACCTTC, with 0.61. Same read-out and setting: then TTCACTTGTATCTTTGTTGGGA, with 0.73; and TTGTGTAATAATCCACTGCGGC, with -0.905; and TATACCAACAGGAACATTGGGC, with 0.454.

Sequence TTGATCAAACTTCTGATCTGGC yielded a sensor-assay potency score (higher = more potent) of 0.816. Turning to TTCGGTTGAACTCTCAGTCTTC, the sensor-assay potency score (higher = more potent) was determined as 0.606. In turn, TTCTTGTTCTTTACCTTCGGTT yielded a sensor-assay potency score (higher = more potent) of -0.715. The same measure, in the same setting: under TTTCTCACCATCTTCACCGGAC stands -0.137.

The next test concerns the target MBD3. The description is as above. The following applies: shRNA.
The sequence ATCAGCATCTTGCCCGTGCGGA displayed a sensor-assay potency score (higher = more potent) of -0.991.

Take TCGCTCTTGACCTTGTTGCTGG: the sensor-assay potency score (higher = more potent) is -0.788.

TTGCTGCGGAACTTCTTCCCGC gave a sensor-assay potency score (higher = more potent) of -0.815.

The sequence TCGTCGGTCACCATGAAGGCTT registered a sensor-assay potency score (higher = more potent) of -0.866. On the same count and under the same terms, then TTCTTCTCCCAGAAGAGCTGGC, with -0.362; and ATCTTGCTCATCAGCATCTTGC, with -1.63; and TCGTCGTCGTCCTCAGCGCAGG, with -1.74. The same measure, in the same setting: under TTGCTCATCAGCATCTTGCCCG stands -0.234; under TTGAAGATGGACGCCGTCTGGC, -0.445; under TTGGGGAGGTCCATGGTCTTGA, -0.977. Still for that read-out and setting: then TTGGTAATCTTGGTCACCGGCT, with -0.729; and TAATCTTGGTCACCGGCTGCTT, with -0.615.
